For 39 compounds, outcome results are on record in PubChem BioAssay AID618 (Sanford-Burnham Center for Chemical Genomics, 2007).

Screen size: about 87,000 compounds; about 540 (0.62%) were called active. No rule for the calls is given here. The full list was thinned out, with actives kept by preference. Measured potencies and affinities stand elsewhere.

The experiment in a line: MT1-MMP gene expression reporter suppression – cell-based, luciferase reporter, luminescence (AID 618).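 Also: actives suppress MT1-MMP promoter-driven transcription so potencies describe inhibitors.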 To be noted: MT1-MMP promoter luciferase reporter cells.
`Cc1ccc(C(=O)Nc2ccccc2OC(F)F)cc1`: the result was inactive.

With `O=C(Nc1cccnc1)c1c(F)c(F)c(F)c(F)c1F`, the outcome was inactive.

For the compound `CCn1c(COc2cccc(C)c2)nnc1SCC(=O)Nc1cccc(C(=O)OC)c1`, the result was inactive.

`Cc1ccccc1S(=O)(=O)Cc1ccc(C(=O)N2CC(C)CC(C)C2)o1` (centres undefined): the call was inactive.

As to `O=C(NCc1ccc2c(c1)OCO2)c1ccccn1`, the compound was classed as inactive.

Regarding `Clc1ccccc1OCc1nc(-c2ccncc2)no1`, the outcome was inactive.

`COC(=O)c1ccccc1NC(=O)NCc1ccco1`: the compound was called inactive.

For `O=C(NC1CCCCC1)N(CCN1CCOCC1)Cc1cc2cc3c(cc2[nH]c1=O)OCCO3`, the compound was called inactive.

Turning to `COc1ccccc1OCCSc1nnnn1-c1ccc(C)cc1`, the compound was classed as inactive.

In the case of `CC1=CC(C)(C)N(S(=O)(=O)c2ccc(C)cc2)c2ccc(C)cc21`, the compound was called active.

For `COc1ccc(C2=NOC(C(=O)NCc3cccs3)C2)cc1OC` (centres undefined), the compound was classed as active.

For the compound `O=C(NCCN1CCOCC1)c1ccc(F)cc1`, the outcome was inactive.

As to `CC1CCCCC1NC(=O)C1CCN(S(=O)(=O)N2CCC3(CC2)OCCO3)CC1` (centres undefined), the result was inactive.

For the compound `O=C(Nc1cc(C(F)(F)F)ccc1N1CCCCC1)c1ccco1`, the compound was classed as inactive.

In the case of `Cc1ccc(-c2ccccc2NC(=O)CCl)o1`, the call was inactive.

As for `CCn1c(SCC(=O)c2cc(C)n(CC3CCCO3)c2C)nc2ccccc21` (centres undefined), the compound was classed as inactive.

As to `COCCCNC(=O)CCc1nc2cccnc2n1Cc1ccccc1`, the outcome was inactive.

`Nc1ccc2nc(-c3ccccn3)[nH]c2c1`: the compound was classed as inactive.

Take `CCOC(=O)c1n[nH]c2ccccc12`: the call was inactive.

As to `COc1ccc2sc(NC(=O)c3ccco3)nc2c1`, the call was active.

Take `Cc1ccc(-c2nc(NC(=O)CSc3nnc(C)s3)ns2)cc1`: the call was inactive.

For the compound `O=c1c2ccccc2cnn1-c1nc2ccccc2s1`, the compound was called active.

In the case of `CCOC(=O)c1sc2nc3c(cc2c1N)COC(C)(C)C3`, the outcome was inactive.

`Cc1ccc(Cl)cc1NC(=O)CCC(=O)Nc1cc(Cl)ccc1C`: the outcome was inactive.

With `CCCOCCOC(=O)c1[nH]c2c(c1C)C(=O)CC(c1cc(OC)ccc1OC)C2` (centres undefined), the compound was classed as inactive.

As to `CC1=NC(=O)C(N=Nc2ccccc2)N1c1ccccc1` (centres undefined), the outcome was inactive.

In the case of `CC(Oc1ccc(Cl)cc1Cl)C(=O)NCc1ccncc1` (centres undefined), the result was inactive.

In the case of `CC1CCc2nc(NC(=O)c3ccco3)sc2C1` (centres undefined), the outcome was active.

With `CC(C)(C)S(=O)(=O)c1ccc2nc3c(n2c1)CCCC3`, the compound was classed as inactive.

Take `CCOC(=O)CNC(=O)CSc1ncnc2c1cnn2-c1ccccc1`: the compound was classed as inactive.

`Cc1csc(-c2coc3cc(O)cc(C)c3c2=O)n1`: the call was inactive.

For `COc1ccc(C2=NOC(C(=O)NCc3cccs3)C2)cc1` (centres undefined), the call was inactive.

With `COc1ccc(OCCSc2ncn[nH]2)cc1`, the compound was classed as inactive.

With `CCC1Oc2ccccc2N(CC(=O)Nc2ccc(OC)cc2OC)C1=O` (centres undefined), the compound was classed as inactive.

As for `Nc1ccc(-c2nc3ccc(-c4nc5ccccc5o4)cc3[nH]2)cc1`, the outcome was inactive.

In the case of `CCc1ccc(-c2cn3nc(C)c(C)nc3n2)cc1`, the outcome was active.

With `COc1ccccc1C(=O)Nc1ccc2c(c1)OCCO2`, the call was inactive.

As to `Cc1ccc(NC(=O)c2noc3c2CCCCC3)cc1C`, the call was inactive.

In the case of `Oc1ccc(Nc2nc(-c3ccc4ccccc4c3)cs2)cc1`, the call was active.
